In PubChem BioAssay AID588405 (Sanford-Burnham Center for Chemical Genomics, 2011):
The whole screen tested about 360,000 compounds, of which about 6,200 (1.7%) were called active. This excerpt belongs to a sample that is enriched for actives. A number with no mark means an inactive call.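 Rule for the calls: active = inhibition of at least 50% at 20 µM; inactive = the rest.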

Experiment: inhibition of PEG-3 promoter activity – cell-based, HeLa, luciferase luminescence, primary screen (AID 588405)
Conditions: HeLa PEG-Prom luciferase reporter, overnight, at 20 µM, hits give high values

Row | Compound | inhibition
1 | CCCCCCCCCCOC(=O)Cn1c(COc2ccc(C)cc2)[n+](C)c2ccccc21 | 116% (active)
2 | COc1ccc(/C(C)=N/NC(=O)CCC(=O)Nc2ccc(Cl)cc2Cl)c(OC)c1 | -11.2%
3 | O=C(Nc1ccc(S(=O)(=O)Nc2nccs2)cc1)c1cc(-c2ccncc2)nc2ccccc12 | 11.9%
4 | NC1=C([N+](=O)[O-])C(c2ccccc2)C2=C(CCCC2=O)O1 (stereo not drawn) | 9.24%
5 | COc1ccc(CC(=O)Nc2c(C(N)=O)oc3ccccc23)cc1 | 8.96%
6 | Cn1c(Nc2ccc(F)cc2)nc2cc(-c3ccsc3)sc2c1=O | -53.6%
7 | CCc1nc2c(OCCC3CCCCC3)cccn2c1N(C)C(=O)c1ccco1 | 5.45%
8 | Cc1cccc(-n2ncc3c(=O)[nH]c(SCC(=O)Nc4cc(C)on4)nc32)c1 | 15.5%
9 | CS(=O)(=O)N1CCCCC1c1cc(C(=O)NCc2ccccc2)no1 (stereo not drawn) | -14.8%
10 | Cc1ccc(SCC(=O)N2CCN(c3ccc(F)cc3)CC2)cc1 | 8.76%
11 | Cc1cccc(N2C(=O)SC(SC(=Nc3ccccc3)Nc3ccccc3)C2=O)c1 (stereo not drawn) | -30%
12 | COc1ccc(C(CC(=O)Nc2ccc(C)cc2)NC(=O)C(F)(F)F)cc1 (stereo not drawn) | 3.66%
13 | OC[C@@H]1CN(Cc2cccs2)C[C@H](n2cnc3c(Nc4ccccc4)ncnc32)O1 | -9.51%
14 | Cc1cc(C(=O)N2CCCC2(C)C(=O)O)c(C)o1 (stereo not drawn) | -4.99%
15 | CC(=O)c1cccc(-c2cnc3c(NC=O)cc(-c4ccccc4Oc4ccccc4)cn23)c1 | 0.73%
16 | O=C1CCNCCN1[C@H](CO)Cc1ccccc1 | 3.53%
17 | COC(=O)CNC(c1ccccc1Cl)c1cc(Br)ccc1NC(=O)CCN1CCOCC1 (stereo not drawn) | 20.5%
18 | O=C(O)C1=CCCN(CCON=C(c2ccccc2)c2ccccc2)C1 | -3.93%
19 | Cc1ccc(S(=O)(=O)N2CC[C@H]3[C@@H](C2)C(=O)C[C@@H](c2ccccc2)N3S(=O)(=O)c2ccc(C)cc2)cc1 | -19.4%
20 | COc1cnc(-c2ccccn2)nc1Oc1ccc(C(C)(C)C)cc1 | -4.72%
21 | CC1CC(=O)Nc2ccccc2N1S(=O)(=O)c1cccs1 (stereo not drawn) | 10.5%
22 | OC(c1ccc(Cl)c(F)c1)c1ncc(-c2ccccc2Cl)[nH]1 (stereo not drawn) | 17.5%

Row | Compound | inhibition
23 | Cc1cccc(NC(=O)c2nc(S(=O)(=O)Cc3ccccc3)ncc2Cl)c1 | 111% (active)
24 | CCN1CCC(O)(/C=C/c2ccc(C)cc2)C(C(=O)/C=C/c2ccc(C)cc2)C1 (stereo not drawn) | 97.7% (active)
25 | CNc1cc(-c2c(OC)cccc2OC)ncn1 | -4.17%
26 | O=C(Nc1ccc(Cl)cc1)C1Cc2c(-c3ccc4c(c3)OCO4)ccnc2O1 (stereo not drawn) | 29%
27 | Nc1ncnc2c1ncn2[C@@H]1O[C@H](C(=O)NCC(F)(F)F)[C@@H](O)[C@H]1O | 4.09%
28 | CC(C)C[C@H]1CN([C@@H](Cc2ccccc2)CN2CCC[C@@H]2CN2C(=O)C(=O)NC[C@@H]2Cc2ccc(O)cc2)C(=O)C(=O)N1CCc1ccccc1 | -8.17%
29 | COc1ccc(C(C#N)=C2C=CC(=NO)c3ccccc32)cc1 | -114%
30 | Cc1ccccc1S(=O)(=O)NC(=O)C1(C)CCN1C(=O)C1(c2ccc(Cl)cc2)CC1 (stereo not drawn) | 15.9%
31 | CCCOc1ccc(C(=O)C(CCC(CNCC)C(=O)c2ccc(OCCC)cc2)CNCC)cc1 (stereo not drawn) | 116% (active)
32 | CC(C)(C)OC(=O)N1CCN(C(=O)c2[nH]c(C(F)(F)F)nc2-c2ccccc2)CC1 | 5.18%
33 | CC(Oc1ccc(Br)cc1)C(=O)NC1CCCCCC1 (stereo not drawn) | -67%
34 | COc1ccc(C(C)(O)c2nc(-c3cc(F)cc(F)c3)cs2)cc1 (stereo not drawn) | 23.2%
35 | Nc1cccc(-c2cncc(N3CCN(Cc4ccccn4)CC3)n2)c1 | -8.35%
36 | COc1ccc(-c2cc3c(c4c2ccn4C)C2CCC3C2)cn1 (stereo not drawn) | -6.53%
37 | O=C(O)CC1S/C(=N\N=C/c2ccccc2O)N(c2ccc(O)cc2)C1=O (stereo not drawn) | -0.29%
38 | CCC(C)C(CO)NC(=O)/C=C/[C@H]1O[C@@H](n2cnc3c(NC(=O)c4ccccc4)ncnc32)[C@H](O)[C@@H]1O (stereo partly drawn) | 10.6%
39 | CCNC(=O)C1CCCN(C(=O)c2ccc(OC)cc2OC)CC1 (stereo not drawn) | -2.59%
40 | CC(=O)Nc1cc(-c2ccccc2F)cn2c(-c3cccc(C(F)(F)F)c3)cnc12 | 25%
41 | C/C(=N\NC(=O)Cc1ccccc1[N+](=O)[O-])c1cccnc1 | 17.7%
42 | O=C(NNC(=O)c1ccccc1O)c1ccccc1O | 23.7%
43 | Cc1ccc2c(Cl)c(C(=O)Nc3nn[nH]n3)sc2c1 | -5.87%
44 | O=C(Nc1cccc2ccccc12)c1[nH]c(-c2ccccc2)c2c1C(=O)N(C1CC1)C2=O | 52.8% (active)

Row | Compound | inhibition
45 | CSc1ncnc2c1ncn2CC(=O)C1CCC2C3CCC4=CC(=O)CCC4(C)C3CCC12C (stereo not drawn) | 105% (active)
46 | COC(=O)c1ccc2nc(C3CCCCC3)c(Cc3cccc(F)c3)n2c1 | -20.6%
47 | Cc1ccccc1Cn1c(C)c(C(=O)NCc2cccc(C(F)(F)F)c2)sc1=O | -0.27%
48 | COc1ccc2sc(-c3ccc(S(C)(=O)=O)cc3)c(-c3ccc(C(N)=O)cc3)c2c1 | 3.59%
49 | CCCNC(=O)C1(C)CCCN(Cc2cccc(C(F)(F)F)c2)C1 (stereo not drawn) | 2.53%
50 | COc1ccc(C2CC(c3cccc(OC)c3)=NN2c2ccc(S(N)(=O)=O)cc2)cc1 (stereo not drawn) | -21.8%
51 | CC(=O)Nc1ccc(NC(=O)C(C)OC(=O)c2ccccc2C(=O)c2ccc(Cl)c([N+](=O)[O-])c2)cc1 (stereo not drawn) | 93.7% (active)
52 | c1ccc2c(c1)C(=NC1CCCCC1)NC2=NC1CCCCC1 | 101% (active)
53 | Cc1cccc(CN2CCN(C3CN(Cc4ccccc4)S(=O)(=O)C3)CC2)c1 (stereo not drawn) | 24.2%
54 | CC1(c2cccc([N+](=O)[O-])c2)CC(C)(C)N(C(=O)c2ccccc2)c2ccccc21 (stereo not drawn) | 34.9%
55 | CC1CN(C(=O)CCC(=O)NCCCN2CCC(Cc3ccccc3)CC2)c2cc(Cl)ccc2O1 (stereo not drawn) | 102% (active)
56 | CCc1nc2c(OCCOc3ccccc3)cccn2c1N(C=O)Cc1ccc(OC)cc1 | 6.15%
57 | CC(=O)Nc1cc(-c2ccc(N3CCN(C)CC3)cc2)cn2c(-c3ccc(F)cc3)cnc12 | -24.9%
58 | Cc1cccc(CNC(=O)c2sc(=O)n(Cc3ccccc3C)c2C)c1 | 3.15%
59 | CCC(C)(C)NC(=O)C(c1cccn1C)N(Cc1ccc(C)cc1)C(=O)Cn1nnc2ccccc21 (stereo not drawn) | 5.59%
60 | c1ccc2cc3c(NCCN4CCOCC4)ccnc3cc2c1 | 69.5% (active)
61 | CC(C)NC(=O)C1(C)CCCCN1Cc1cccc(C(F)(F)F)c1 (stereo not drawn) | -13.2%
62 | Cc1nc2cc(S(=O)(=O)C(F)(F)F)ccc2s1 | 2.35%
63 | COc1cccc(-c2cc3nc(NCCOc4ccccc4Cl)n(C)c(=O)c3s2)c1 | -22%
64 | Cc1ccsc1C(=O)OCC(=O)NCCc1ccccc1 | -156%
65 | Cc1cc(Cl)nc(NC(=O)Nc2cccc(Cl)c2)n1 | -174%
66 | CCOC(=O)Nc1sc(C(=O)N(C)C)c(C)c1C(=O)OCC | 16.3%

Row | Compound | inhibition
67 | COC(=O)c1ccc2nc(-c3ccc(OC)c(OC)c3)c(Cc3ccccc3)n2c1 | -21.6%
68 | O=S(=O)(c1ccc2c(c1)OCCO2)N1CCc2ccccc21 | 25.9%
69 | Nc1ncnc2c1ncn2[C@@H]1O[C@H](C(=O)NS(=O)(=O)c2c(Cl)nc3sccn23)[C@@H](O)[C@H]1O | 8.22%
70 | CCOC(=O)C1(C)CCCN(C(=O)c2ccc(F)c(Cl)c2)C1 (stereo not drawn) | 8.51%
71 | Cc1ccc(-c2nc3ccc(Br)cn3c2Cc2ccccc2C(F)(F)F)cc1 | -138%
72 | CC(C)(C)OC(=O)C[C@@H]1C/C=C\C[C@@H](CC(=O)N[C@H](CO)Cc2ccccc2)C(=O)NC[C@@H](c2ccccc2)OC1=O | -6.65%
73 | O=C(OC12CC3CC(CC(C3)C1)C2)c1ccc(NCc2cc(O)ccc2O)cc1 | 82.7% (active)
74 | Cc1ccc(C)c(S(=O)(=O)N2CCN(c3ncnc4sccc34)CC2)c1 | 58.5% (active)
75 | CC(=O)Nc1ccc(Nc2c([N+](=O)[O-])cc(S(C)(=O)=O)cc2[N+](=O)[O-])cc1 | 3.04%
76 | CCc1ccc2nc(N(CCCN(C)C)C(=O)c3ccc4c(c3)OCCO4)sc2c1 | 76% (active)
77 | CN(C)C(=O)c1cccc(-c2cnc3sc(NCc4ccc5c(c4)OCO5)nn23)c1 | 50.3% (active)
78 | COc1ccccc1-n1nnnc1S(=O)(=O)Cc1ccc(Cl)cc1 | 108% (active)
79 | COc1ccc(CN(C(=O)CSc2nnc(-c3ccc(OC)c(OC)c3)o2)c2ccc(F)cc2)cc1 | 30.6%
80 | CC1(C(=O)NCc2cccc3ccccc23)CCN1Cc1ccc(-c2ccccc2)o1 (stereo not drawn) | 21.9%
81 | CC(=O)Nc1cccc(-c2cc(NC(C)=O)c3ncc(-c4ccccc4)n3c2)c1 | 20.6%
82 | CCCC/C=C/c1cccc2nncn12 | 2.91%
83 | CC(C)[C@H](NC(=O)N1CC(=O)Nc2ccccc21)C(=O)N[C@@H](Cc1c[nH]c2ccccc12)C(=O)O | 14.7%
84 | NC(Cc1ccccc1)c1csc(Nc2cc(Oc3ccccc3)ncn2)n1 (stereo not drawn) | 54.6% (active)
85 | CC(=O)c1ccc(-c2cnc3c(NC=O)cc(-c4cccc(NS(C)(=O)=O)c4)cn23)cc1 | 48.1%
86 | O=C(Oc1ccc(-c2nc(-c3ccccn3)no2)cc1)c1ccccc1 | 66.5% (active)
87 | CCCC(=O)N1CCC1(C)C(=O)NCc1ccc(C(C)C)cc1 (stereo not drawn) | 1.21%
88 | COc1ccc(OC)c(C(O)c2ncc(-c3cccc(C(F)(F)F)c3)[nH]2)c1 (stereo not drawn) | 1.51%
